Screens: PubChem BioAssay, The Scripps Research Institute Molecular Screening Center
ssDAF-12 act: S. stercoralis DAF-12 activation, primary screen. AID 652126. activation, % at 6.8 µM. HEK293 ssDAF-12/GRIP1 lit1-tk-luc reporter, luminescence; % of 3 µM dafachronic acid response. hit rate 1% among 370,000;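 active = activation above the mean over all tested compounds plus 3 SD, cut at about 0.9% in these data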
DAX1 inh-1: inhibits human nuclear receptor DAX1 | hit rate 0.99% among 340,000 | P51843 | HEK293 Gal4-DAX1 luciferase reporter, luminescence | inhibition, % at 6.75 µM;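 active = inhibition above the mean over all tested compounds plus 3 SD, cut at about 4.2% in these data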;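 note: inhibition shows as a rise in luminescence from relieved DAX1 repression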
hgDAF12 agonist: hgDAF-12 agonism, primary luciferase screen | HEK293 GAL4-hgDAF12 UAS-luciferase reporter, agonist luminescence; normalized to butyrate control | activation, % at 6.8 µM | hit rate 1.8% among 370,000;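 active = activation above a cutoff set at the mean of all screened compounds plus 3 SD, cut at about 10% in these data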
hcDAF12 agonist: H. contortus DAF-12 activation, primary screen | hit rate 1.4% among 370,000 | activation, % at 6.8 µM | HEK293 hcDAF-12 lit1-tk-luc reporter, luminescence; 0% DMSO, 100% Δ7-dafachronic acid;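 active = activation above the mean of all tested compounds plus 3 SD, cut at about 5.5% in these data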
DAX1 inh-2: inhibitors of DAX1 repression of SF-1 activated StAR promoter | hit rate 1.1% among 370,000 | AID 652010 | HEK293T StAR-luciferase reporter, SF-1/DAX-1 repression relief | inhibition, % at 6.8 µM;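 active = inhibition above the mean over all tested compounds plus 3 SD, cut at about 3.6% in these data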;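 note: higher inhibition means more luminescence from relief of DAX-1 repression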
DAX1 conf: NR0B1 (human) inhibition, confirmation. shares compounds with DAX1 inh-2. HEK293T StAR-promoter luciferase reporter, SF-1/DAX-1 repression. inhibition, % at 6.8 µM. AID 652134. hit rate 87% among 2,400;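 active = inhibition above the average of every tested compound plus 3 SD, cut at about 3.8% in these data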;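 note: active compounds raise luminescence by relieving repression of the StAR reporter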
Target sequence (P51843 whole entry, looked up): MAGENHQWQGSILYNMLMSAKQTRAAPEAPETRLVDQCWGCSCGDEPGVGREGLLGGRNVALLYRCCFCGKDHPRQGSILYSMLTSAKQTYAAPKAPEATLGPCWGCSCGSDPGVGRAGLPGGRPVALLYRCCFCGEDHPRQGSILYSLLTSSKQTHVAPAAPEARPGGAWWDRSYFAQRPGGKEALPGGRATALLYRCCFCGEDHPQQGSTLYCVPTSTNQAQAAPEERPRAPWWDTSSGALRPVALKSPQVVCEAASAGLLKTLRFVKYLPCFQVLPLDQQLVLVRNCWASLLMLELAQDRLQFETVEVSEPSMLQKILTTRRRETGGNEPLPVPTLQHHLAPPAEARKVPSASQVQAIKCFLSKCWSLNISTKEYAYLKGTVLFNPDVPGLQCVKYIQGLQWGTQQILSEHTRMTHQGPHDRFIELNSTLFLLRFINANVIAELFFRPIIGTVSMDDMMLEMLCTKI
SF1 mutant ctr: counter-screen for DAX1 inhibitors: nonselective inhibitors with SF-1 AF2 mutant; shares compounds with DAX1 inh-2; HEK293 StAR-luciferase, luminescence; inhibition, % at 6.8 µM; hit rate 78% among 2,400;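 active = inhibition above the mean of all tested compounds plus 3 SD, cut at about 3% in these data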
Hits are given with their value. Rows were chosen to be rich in hits. Some 4.1% of all compounds tested hit in one or more screens of this group.

For CC(=NNc1ccc2ccccc2n1)c1ccccc1O the results were ssDAF-12 act inactive, DAX1 inh-1 inactive, hgDAF12 agonist inactive, hcDAF12 agonist inactive, DAX1 inh-2 5.9, DAX1 conf inactive and SF1 mutant ctr inactive.
Cc1ccccc1S(=O)(=O)Cc1ccc(C(=O)NCCCN2CCC(C)CC2)o1 was read as ssDAF-12 act inactive, DAX1 inh-1 inactive, hgDAF12 agonist inactive, hcDAF12 agonist inactive and DAX1 inh-2 inactive.
For Cc1nc2c(=O)[nH]n(C)c2nc1C the results were ssDAF-12 act inactive, DAX1 inh-1 inactive, hgDAF12 agonist inactive, hcDAF12 agonist inactive and DAX1 inh-2 inactive.
`COc1ccccc1C(=O)NCCC(=O)NC1CCCCC1C` (stereo unspecified) gave ssDAF-12 act inactive, DAX1 inh-1 inactive, hgDAF12 agonist inactive, hcDAF12 agonist inactive and DAX1 inh-2 inactive.
Screening COc1ccc(C(=O)N/N=C(/C)c2cccc(NC(=O)c3ccccc3F)c2)cc1 returned ssDAF-12 act inactive, DAX1 inh-1 inactive, hgDAF12 agonist inactive, hcDAF12 agonist inactive and DAX1 inh-2 inactive.
`COC(=O)[C@]12CCCCC=C1N(CCC1=CCCCC1)C(=O)[C@H](CC(=O)N1CCN(C(=O)C3CC3)CC1)C2` gave ssDAF-12 act inactive, hgDAF12 agonist inactive, hcDAF12 agonist inactive and DAX1 inh-2 inactive.
`O=C1c2ccccc2C(c2nnnn2Cc2ccccc2)N1CCc1ccccc1F` (stereo unspecified) gave ssDAF-12 act inactive, hgDAF12 agonist 11, hcDAF12 agonist inactive, DAX1 inh-2 9.2, DAX1 conf inactive and SF1 mutant ctr inactive.
`CCCc1nc2ccc(C(=O)OC)cn2c1Cc1ccccc1OC` gave ssDAF-12 act inactive, hgDAF12 agonist inactive, hcDAF12 agonist inactive and DAX1 inh-2 4.2.
CC1(C)CC(=O)C(CSC(=O)c2ccccc2)C(=O)C1 was read as ssDAF-12 act inactive, DAX1 inh-1 inactive, hgDAF12 agonist inactive, hcDAF12 agonist inactive and DAX1 inh-2 inactive.
For COCCNc1c(-c2cc3ccc(C)c(C)c3[nH]c2=O)nc2ccccn12 the results were ssDAF-12 act inactive, DAX1 inh-1 inactive, hgDAF12 agonist inactive, hcDAF12 agonist inactive, DAX1 inh-2 4.9, DAX1 conf 6.1 and SF1 mutant ctr 3.3.
Cc1ccc(S(=O)(=O)N2CCN(C(=O)Cn3cnc4c3c(=O)n(C)c(=O)n4C)CC2)cc1C was read as ssDAF-12 act inactive, DAX1 inh-1 inactive, hgDAF12 agonist inactive, hcDAF12 agonist inactive, DAX1 inh-2 5.0, DAX1 conf inactive and SF1 mutant ctr inactive.
For CCC1(O)CC2CN(CCc3c([nH]c4ccccc34)C(C(=O)OC)(c3cc4c(cc3OC)N(C=O)C3C(O)(C(=O)OC)C(OC(C)=O)C5(CC)C=CCN6CCC43C65)C2)C1 (stereo unspecified) the results were ssDAF-12 act inactive, DAX1 inh-1 inactive, hgDAF12 agonist inactive, hcDAF12 agonist inactive, DAX1 inh-2 5.2, DAX1 conf 21 and SF1 mutant ctr inactive.
Screening CC1CCC(NC(=O)c2cc3ccccc3cc2O)CC1 (stereo unspecified) returned ssDAF-12 act inactive, DAX1 inh-1 inactive, hgDAF12 agonist inactive, hcDAF12 agonist inactive, DAX1 inh-2 8.0, DAX1 conf 10 and SF1 mutant ctr 6.7.
Screening COC(=O)c1c(-c2cccnc2)csc1NC(=O)c1ccc2c(c1)OCO2 returned ssDAF-12 act inactive, DAX1 inh-1 inactive, hgDAF12 agonist inactive, hcDAF12 agonist inactive, DAX1 inh-2 8.2, DAX1 conf 12 and SF1 mutant ctr 6.8.
For Cc1cccn2c(CNC3CCCc4ccccc43)c(C(=O)N3CCCCC3)nc12 (stereo unspecified) the results were ssDAF-12 act inactive, DAX1 inh-1 inactive, hgDAF12 agonist inactive, hcDAF12 agonist inactive and DAX1 inh-2 inactive.
`COc1ccc2cc3cc(C(=O)N4CCCCCC4)oc3nc2c1` gave DAX1 inh-1 inactive.
